Columns and labels:
[1] = target: T1, Aspartate--tRNA(Asp/Asn) ligase (Mycobacterium tuberculosis (strain ATCC 25618 / H37Rv)) (UniProt P9WFW3); test: Assay for Asp RNA synthetase-1 from Mycobacterium tuberculosis; assay type: functional; design: scale not given: direction of the effect not stated beside the values; conditions: 30 µM; also: in the data most compounds retested in dose-response had high values
T1 sequence (whole entry): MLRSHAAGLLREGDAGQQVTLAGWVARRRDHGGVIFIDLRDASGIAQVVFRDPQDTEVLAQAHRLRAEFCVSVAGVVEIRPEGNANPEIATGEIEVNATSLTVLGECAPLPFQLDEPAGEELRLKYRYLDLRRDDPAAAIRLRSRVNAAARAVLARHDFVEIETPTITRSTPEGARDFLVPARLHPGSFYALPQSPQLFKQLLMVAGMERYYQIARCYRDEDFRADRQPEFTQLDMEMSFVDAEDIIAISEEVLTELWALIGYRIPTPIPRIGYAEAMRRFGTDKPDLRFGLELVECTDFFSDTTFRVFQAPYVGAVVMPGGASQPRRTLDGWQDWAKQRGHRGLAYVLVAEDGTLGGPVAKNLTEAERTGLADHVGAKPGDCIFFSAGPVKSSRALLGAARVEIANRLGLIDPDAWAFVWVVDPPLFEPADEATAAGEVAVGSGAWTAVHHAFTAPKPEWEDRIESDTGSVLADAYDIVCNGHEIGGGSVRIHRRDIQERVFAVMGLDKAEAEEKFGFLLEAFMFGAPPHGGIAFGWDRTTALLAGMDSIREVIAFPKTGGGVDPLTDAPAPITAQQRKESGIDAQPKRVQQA

[2] = target: Shiga toxin 2 (Escherichia coli O157:H7) (UniProt P09385+P09386); test: E. coli 0.157:H7 Shiga Toxin SOP - stx2 screening assay; assay type: functional; design: scale not given: direction of the effect not stated beside the values; conditions: 30 µM

## Cc1noc(C)c1CN1CCc2nn(C(C)C)c(=O)cc2C1
[1]
  Percent Effect: 7.84%
[2]
  Percent Effect: -14%

## CN1CC(=O)N(c2ccccc2)CC12CCN(Cc1cccnc1)C2 (stereo not drawn)
[1]
  Percent Effect: -5.22%
[2]
  Percent Effect: -7.54%

## CN(Cc1nnc(-c2ccco2)o1)CC1CCCN1c1cccnn1 (stereo not drawn)
[1]
  Percent Effect: 7.29%
[2]
  Percent Effect: 11.7%

## Cn1nc2c(cc1=O)CN(Cc1nnc(-c3ccc(F)cc3)o1)CC2
[1]
  Percent Effect: 19.5%
[2]
  Percent Effect: -108%

## CCn1nc(C)c2nc(C(C)C)nc(N3CCCCC3)c21
[1]
  Percent Effect: 8.83%
[2]
  Percent Effect: -36.2%

## Cc1cnn(C2CCCN(C(=O)c3ccnc(-n4ccnc4)c3)C2)c1 (stereo not drawn)
[1]
  Percent Effect: 3.27%
[2]
  Percent Effect: -22.4%

## COCCc1ncc(CN2CCC(Oc3ccccc3C)CC2)cn1
[1]
  Percent Effect: 1.13%
[2]
  Percent Effect: 1.32%

## COc1ccccc1NC(=O)NCC(O)(c1ccccc1)C1CC1 (stereo not drawn)
[1]
  Percent Effect: -6.53%
[2]
  Percent Effect: -12.2%

## CN(C)S(=O)(=O)c1ccc(CN2CCCC2c2ccccc2)o1 (stereo not drawn)
[1]
  Percent Effect: 4.24%
[2]
  Percent Effect: -1.81%

## COc1ccc(CN2CCN(C(C)=O)CC3(CC(=O)N(C)C3)C2)cc1 (stereo not drawn)
[1]
  Percent Effect: 1.68%
[2]
  Percent Effect: -5.8%

## Cc1cnn(C2CCCN(C(=O)c3cc(C4CC4)on3)C2)c1 (stereo not drawn)
[1]
  Percent Effect: -1.95%
[2]
  Percent Effect: 14.5%

## CC(C)c1cc(NC(=O)CN2CCNC(=O)C2)on1
[1]
  Percent Effect: 2.59%
[2]
  Percent Effect: -3.5%

## NC(=O)c1cccc(CC2CCN(C(=O)CCCN3CCOCC3)C2)c1 (stereo not drawn)
[1]
  Percent Effect: 6.21%
[2]
  Percent Effect: -6.5%

## Cc1ccc(CN2CCCn3c(nc(Cn4cncn4)cc3=O)C2)s1
[1]
  Percent Effect: -1.14%
[2]
  Percent Effect: -10.9%

## Cn1c(CNc2c(F)cccc2-n2cccn2)cc(=O)n(C)c1=O
[1]
  Percent Effect: -0.864%
[2]
  Percent Effect: 0.236%

## c1ccc(CN2CCCC(c3nccnc3-n3ccnc3)C2)cc1 (stereo not drawn)
[1]
  Percent Effect: 2.31%
[2]
  Percent Effect: -2.34%

## Cc1nn(C(C)C)c(C)c1NC(=O)c1ccccc1
[1]
  Percent Effect: 1.73%
[2]
  Percent Effect: -4.81%

## COc1ccc(C)cc1CSCCn1nc2ccccn2c1=O
[1]
  Percent Effect: -3.83%
[2]
  Percent Effect: 6.71%

## CN(Cc1ccco1)Cc1cncc2c1CCN(c1ncccn1)C2
[1]
  Percent Effect: 0.874%
[2]
  Percent Effect: -26.7%

From ChEMBL document CHEMBL3988442, “University of Dundee, Small-Polar-MMV Screening Library” (2021)
